# Sampled rows, rich in hits. Any-hit rate of the full collection: about 4%.
# Measles CPE: compounds protecting cells from measles virus cytopathic effect, primary screen, measles RdRp inhibitor project, single point, MLSMR library, absorbance; Measles virus-infected cells, CPE protection; protection (pct of control), % at 4 µM; actives 1.5% (n = 140,000); in the data active = protection mostly above about 24%, no sharp cut-off; inactive = mostly below about 26%
# Cl transport mod: KCC2 cotransporter modulators, thallium flux, primary screen, cell-based, HEK293 KCC2, FluoZin-2 fluorescence, MLSMR; KCC2 cells, thallium flux FluoZin-2 fluorescence; B-score of Tl+ flux slope (higher = more flux/activation; lower = inhibition) at 10 µM; actives 2.2% (n = 190,000);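 active = thallium flux slope and its plate-corrected score both differing from the plate sample mean at a set confidence after two filtering rounds, in either direction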;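 also: slope of fluorescence scaled to starting intensity during 10 to 20 s after thallium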
# Target sequence (Q9H2X9 whole entry, looked up): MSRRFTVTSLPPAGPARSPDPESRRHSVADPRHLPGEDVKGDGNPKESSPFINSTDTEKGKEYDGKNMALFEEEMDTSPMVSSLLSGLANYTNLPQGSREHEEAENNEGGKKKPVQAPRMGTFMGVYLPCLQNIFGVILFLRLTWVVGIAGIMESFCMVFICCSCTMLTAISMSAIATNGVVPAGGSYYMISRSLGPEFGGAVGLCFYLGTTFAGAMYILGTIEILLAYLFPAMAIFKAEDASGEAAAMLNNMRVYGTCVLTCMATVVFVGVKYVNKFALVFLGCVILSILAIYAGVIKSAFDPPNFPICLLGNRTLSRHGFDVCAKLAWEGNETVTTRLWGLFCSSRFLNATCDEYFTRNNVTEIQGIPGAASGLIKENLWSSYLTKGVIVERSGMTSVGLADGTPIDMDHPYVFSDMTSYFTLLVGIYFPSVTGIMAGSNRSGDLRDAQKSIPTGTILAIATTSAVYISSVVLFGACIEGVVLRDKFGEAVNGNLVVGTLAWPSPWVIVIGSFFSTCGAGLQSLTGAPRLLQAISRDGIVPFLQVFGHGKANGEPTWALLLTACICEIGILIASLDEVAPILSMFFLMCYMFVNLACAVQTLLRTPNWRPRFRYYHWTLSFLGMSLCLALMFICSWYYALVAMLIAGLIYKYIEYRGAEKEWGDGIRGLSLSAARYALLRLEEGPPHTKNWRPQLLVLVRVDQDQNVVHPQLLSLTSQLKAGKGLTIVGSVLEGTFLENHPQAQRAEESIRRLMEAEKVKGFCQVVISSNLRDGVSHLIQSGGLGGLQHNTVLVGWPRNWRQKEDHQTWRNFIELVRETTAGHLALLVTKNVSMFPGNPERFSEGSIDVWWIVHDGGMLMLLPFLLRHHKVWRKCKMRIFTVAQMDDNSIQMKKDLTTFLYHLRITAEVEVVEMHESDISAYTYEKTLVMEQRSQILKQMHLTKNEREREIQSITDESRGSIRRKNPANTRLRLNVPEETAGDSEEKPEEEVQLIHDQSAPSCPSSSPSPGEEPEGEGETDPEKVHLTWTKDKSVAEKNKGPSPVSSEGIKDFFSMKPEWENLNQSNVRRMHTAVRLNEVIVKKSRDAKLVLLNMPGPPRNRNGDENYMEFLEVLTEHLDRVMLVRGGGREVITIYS
# ROMK primary: ROMK potassium channel modulators, primary screen, cell-based, thallium flux, MLSMR library; ATP-sensitive inward rectifier potassium channel 1 (Homo sapiens), P48048; Tet-inducible ROMK, thallium flux fluorescence; actives lie on both sides; B-score at 10 µM; actives 2% (n = 130,000);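 active = signal ratio slope over the read window, or its plate-corrected B-score, at least 3 SD from the plate mean, either direction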;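 also: B-score of the F/F0 ratio slope over 7 to 12 s after thallium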
# HSV replic up: enhancers of HSV replication in host cells, fold increase, host cell viability. HSV replication augmentation in cells. maximum fold increase. actives 0.005% (n = 220,000); in the data active = maximum fold increase above about 1.5; inconclusive = no clear call, values can overlap the other calls; tested in PC3 cells
# Arbovirus inh: antivirals against arbovirus infection, primary screen, cell-based, full library, 10K replicate subset | actives 0.37% (n = 200,000) | inhibition, % at 10 µM | arbovirus infection cell-based antiviral screen | AID 1251, 2008; in the data active = inhibition above about 30%
# KCC2 secondary: KCC2 modulators in sodium-free buffer, confirmation, cell-based, HEK293 KCC2, thallium flux, secondary assay; shares compounds with Cl transport mod; FluoZin2 fluorescence; stronger effect = higher value; normalised thallium flux (F/F0 slope) at 10 µM; actives 15% (n = 3,700); AID 1713, 2009;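 active = thallium flux slope above the same plate's solvent-only control mean plus 3 SD; inconclusive = the two replicate wells disagree; inactive = no significant difference from solvent-only control wells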
# KCC2 bumet counter: thallium flux persisting under bumetanide in KCC2 cells, confirmation, counter-screen for KCC2 modulator project, cell-based, HEK293 KCC2, FluoZin2, secondary assay 3. normalized thallium flux at 10 µM. HEK293-KCC2 + bumetanide/ouabain; stronger effect = higher value. actives 49% (n = 3,700). shares compounds with Cl transport mod;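 active = thallium entry rate above the same plate's blocked-transporter control wells by more than 3 SD; inconclusive = the two repeat wells disagree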;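 also: raw slope of fluorescence over initial fluorescence between 10 and 20 s after thallium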
# KCC2 sec2: KCC2 modulators without ouabain present, confirmation, cell-based, HEK293 KCC2, thallium flux, FluoZin2, secondary assay 2 | normalized thallium flux at 10 µM | shares compounds with Cl transport mod | actives 23% (n = 3,700) | AID 1715, 2009 | thallium flux FluoZin2 fluorescence; actives lie on both sides; F/F0 rise rate, 10–20 s post-thallium;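 active = thallium flux slope more than 3 SD above or below the plate's solvent-only control mean, mostly below; inconclusive = the two repeat wells disagreed; inactive = no significant shift from solvent-only controls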;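 also: raw slope with 0.1% DMSO as baseline and bumetanide as block control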
# HEK293 Tl flux: thallium flux modulation in parental HEK cells, confirmation, counter-screen for KCC2 modulator project, cell-based, counterscreen 1. shares compounds with Cl transport mod. thallium flux rate (normalised fluorescence) at 10 µM. AID 1716, 2009. HEK293 parental cells, thallium flux FluoZin2, ouabain; baseline-ratio fluorescence slope, 10–20 s after thallium. actives 46% (n = 3,700);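 active = thallium flux rate significantly above the same plate's solvent-only control wells, beyond their mean plus 3 SD; inconclusive = the two replicate wells gave conflicting results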
# KCC2 ouabain: KCC2 inhibitors and activators, ouabain retest, confirmation, HEK-KCC2 cells; shares compounds with Cl transport mod; HEK293-KCC2, thallium flux FluoZin2 fluorescence; bidirectional: low = inhibitor, high = activator; raw Tl+ flux slope (below DMSO = inhibition, above = activation) at 10 µM; actives 48% (n = 3,700); AID 1717, 2009;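 active = thallium flux slope beyond 3 SD from same-plate DMSO control mean in most replicates, usually higher, sometimes lower; inconclusive = repeat tests gave conflicting results; inactive = no significant difference from controls in most replicates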;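 also: slope of initial-normalized fluorescence between seconds 10 and 20 after thallium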
# HEK293 Tl flux2: native HEK Tl+ uptake effects, second counter-screen – HEK cells, counterscreen 2, counter-screen for KCC2 modulator project, confirmation; shares compounds with Cl transport mod; HEK293 parental, thallium flux FluoZin-2 fluorescence slope; thallium flux slope at 10 µM; actives 33% (n = 3,700);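 active = thallium flux slope above the same plate's solvent-control mean plus 3 SD in both duplicate wells; inconclusive = duplicate wells that disagreed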;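 also: run without ouabain in cells lacking the KCC2 cotransporter; slope of fluorescence scaled to its starting value between 10 and 20 s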
# * = called active by the depositor; i = inactive; ? = inconclusive; nt = no result given.
SMILES,Measles CPE,Cl transport mod,ROMK primary,HSV replic up,Arbovirus inh,KCC2 secondary,KCC2 bumet counter,KCC2 sec2,HEK293 Tl flux,KCC2 ouabain,HEK293 Tl flux2
C=CCn1c(O)c(N=NC(=S)Nc2ccccc2F)c2cc(S(=O)(=O)N3CCOCC3)ccc21,nt,63.9*,-0.14,i,-2.8,0.0182*,0.0497*,0.0382,0.0558*,0.0494*,0.0196*
CCOC(=O)N1CCN(C(=O)C(=O)NN)CC1,nt,0.191,1.33,i,-3.4,nt,nt,nt,nt,nt,nt
O=S(=O)(NCc1ccccc1)c1ccc(Cl)c(S(=O)(=O)NCc2ccccc2)c1,5.5,nt,-0.922,i,0.1,0.00759,0.00628,?,0.00613,0.0129*,0.00974
CCOC(=O)C1CCN(C(=O)c2c(-c3c(F)cccc3Cl)noc2C)CC1,11.8,nt,-0.0743,i,-3.6,nt,nt,nt,nt,nt,nt
CC1=CC(C)(C)NC(=S)N1c1ccc(C)c(C)c1,nt,0.338,-0.0986,i,6.5,nt,nt,nt,nt,nt,nt
Cc1cccc(Cn2c(C)nc3c(N)c(C)c(C)cc32)c1,nt,-0.0368,-0.593,i,-5.5,nt,nt,nt,nt,nt,nt
Cc1cccc(NC(=S)N=Nc2c(O)n(C)c3ccc(S(=O)(=O)N4CCOCC4)cc23)c1,2.8,10.5*,0.0381,i,-4.3,?,0.0553*,0.0314,0.0187*,0.0265,?
O=C(NCC1CCCN(C(=O)c2cccnc2)C1)c1ccc(-c2ccccc2)cc1 (stereo unspecified),nt,-7.6*,0.86,i,3.9,0.00902,0.00701,0.0271*,0.00449,0.0161*,0.0115
CCc1cc(-c2n[nH]c(=S)n2Cc2ccccc2)cs1,10.5,14.7*,0.0801,nt,-13.9,0.00671,0.0198*,0.0301,0.0158*,?,0.0113*
Cc1ccc(-c2c[nH]c(=S)n2-c2ccccc2F)cc1,nt,3.02,0.00488,i,15.5,nt,nt,nt,nt,nt,nt
CCCOc1ccc(C(=O)NCCO)cc1,6.6,5.94*,0.589,i,4.7,0.00954,0.00565,0.0333,0.0078,0.0226,0.00989
CCc1ccc(-n2cc(-c3ccc([N+](=O)[O-])cc3)[nH]c2=S)cc1,5.8,3.73,0.133,i,-7.2,nt,nt,nt,nt,nt,nt
CCCN1CNc2c(c(=O)[nH]c(=S)n2CCc2ccccc2)C1,nt,-0.115,nt,i,5.0,nt,nt,nt,nt,nt,nt
CC1CCCC(NC(=O)CCn2c(=S)oc3ccccc32)C1C (stereo unspecified),nt,-0.835,-0.0749,i,nt,0.00854,0.00675,0.0316,0.00744,0.0225,?
CSc1nc(=S)cc(C)[nH]1,nt,16.1*,nt,i,nt,0.00779,0.0181*,0.0386*,0.0224*,0.0282*,0.0231*
CCc1n[nH]c(=S)n1/N=C/c1cc(OC)cc([N+](=O)[O-])c1O,nt,2.76,0.217,i,0.3,nt,nt,nt,nt,nt,nt
Cc1cc(C(=O)CSc2nc3ccccc3o2)c(C)n1CC1CCCO1 (stereo unspecified),6.2,0.0887,-1.57,i,23.9,nt,nt,nt,nt,nt,nt
CCOC(=O)c1c(CSc2nc(C)cc(C)c2C#N)n(C)c2cc(Br)c(OC(C)=O)cc12,6.4,-0.503,nt,i,-23.4,nt,nt,nt,nt,nt,nt
COc1cc(OC)cc(C(=O)NC(=S)N2CCCCCC2)c1,nt,74.4*,0.446,i,-5.4,0.0341*,0.115*,0.0399*,0.062*,0.0832*,0.0212*
CN(C(=O)CSc1nc2ccccc2n1CCc1ccccc1)C1CCS(=O)(=O)C1 (stereo unspecified),3.5,9.45*,nt,i,1.1,0.00724,0.0149*,0.0306,0.0113*,?,0.0138*
C=C(C)C(=O)Nc1cccnc1Oc1ccc(F)cc1F,nt,-0.0241,0.215,i,nt,nt,nt,nt,nt,nt,nt
CCOC1=C/C(=C/c2c(N)n3oc(C)cc3nc2=O)C=CC1=O,nt,0.0431,-1.45,i,4.2,nt,nt,nt,nt,nt,nt
COc1cc(CC(=O)Nc2ccc(S(=O)(=O)Nc3ncccn3)cc2)cc(OC)c1OC,6.4,-4.02*,nt,i,4.7,0.00955,0.0063,0.0344,0.00954*,0.0204,0.0123
CCCCCCN1N=C(C)C(C(=O)c2ccc(Cl)cc2)C1=O (stereo unspecified),10.4,4.95*,0.608,i,-11.8,0.0125*,0.0254*,0.0331,0.0136*,0.0324*,?
CC(Sc1nc2cc([N+](=O)[O-])ccc2n1-c1ccc(F)cc1)C(=O)NCc1ccc2c(c1)OCO2 (stereo unspecified),9.4,9.95*,-0.525,i,-5.1,0.00916,0.0146*,0.0336,0.013*,0.0273,0.0123*
SMILES,Measles CPE,Cl transport mod,ROMK primary,HSV replic up,Arbovirus inh,KCC2 secondary,KCC2 bumet counter,KCC2 sec2,HEK293 Tl flux,KCC2 ouabain,HEK293 Tl flux2
Cc1c(C#N)sc(C(N)=O)c1C,nt,-0.828,-0.0321,i,1.0,nt,nt,nt,nt,nt,nt
CCC/C=C(\CCC)C(NC(=O)CCc1ccccc1)c1ccc(C(F)(F)F)cc1 (stereo unspecified),nt,nt,nt,i,nt,nt,nt,nt,nt,nt,nt
CCC(=O)NC(=S)NNC(=O)COc1ccc(Br)cc1,nt,7.62*,0.547,i,-9.1,0.00721,0.019*,0.0312,0.018*,?,0.0154*
O=C(Oc1cc(=O)oc2c1c(=O)n1c3c(cccc23)CC1)c1ccc(F)cc1,nt,-1.38,nt,i,nt,nt,nt,nt,nt,nt,nt
N#Cc1c(NC(=S)NC(=O)Cc2cccs2)sc2c1CCCCC2,1.9,7.41*,-0.00742,nt,3.4,0.00856,0.0197*,0.0282,0.00934*,?,0.00991
CN(C(=O)CSc1nc2cc(Cl)ccc2c(=O)n1Cc1ccco1)C1CCS(=O)(=O)C1 (stereo unspecified),nt,12*,-0.305,i,-0.5,0.0108,0.0144*,0.0317,0.0163*,?,0.0117
COc1cc2c(cc1NC(=O)CSc1ccc(Cl)cc1)oc1ccccc12,2.7,0.405,0.298,i,7.6,nt,nt,nt,nt,nt,nt
COc1cccc2sc(NNC(=O)C3COc4ccccc4O3)nc12 (stereo unspecified),nt,19.5*,-0.445,i,11.1,0.0207*,0.0298*,?,0.0192*,0.0257*,0.0205*

# Bioassay records deposited in PubChem BioAssay by several laboratories.
